Assay outcomes as filed in PubChem BioAssay.
An excerpt weighted towards active compounds, which were near 8.8% of everything screened.
KB-3-1 cytotox: qHTS assay for MDR1-selective chemotherapeutics: Primary screen using the parental adenocarcinoma cell KB-3-1; KB-3-1 viability, CellTiter-Glo ATP luminescence, 72 h; Potency, µM (highest dose often 46.1 µM), most hits filed as cytotoxic; 400,000 tested, 1.4% active; further: potency means the concentration at half of the fitted maximal effect; nearly all actives have a fitted effect of over 60% in size
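Luminescent ATP read-out (CellTiter-Glo) measures survival of drug-naive KB-3-1 cells after 72 h compound exposure at 37 °C. Titration series was screened from lowest to highest concentration, with DMSO vehicle plates as background controls.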
IL-1B inflam inh: qHTS for Inhibitors of Inflammasome Signaling: IL-1-beta AlphaLISA Primary Screen; THP-1 LPS/ATP IL-1B secretion, AlphaLISA, 16 h; hits give low values; activity change, % at 57.5 µM; 360,000 tested, 4.7% active; in the data active means activity change below about -50%; inconclusive means mostly about -30% to -49%
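Secreted IL-1B measured by AlphaLISA bead assay after 16 h compound exposure of THP-1 cells; compounds (final up to 57.5 uM) added 1 h before LPS (250 ng/mL) and ATP (1.25 mM) stimulation; lower signal means less secretion.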
HT1080-NT tox: qHTS for induction of synthetic lethality in tumor cells producing 2HG: qHTS for the HT-1080-NT fibrosarcoma cell line; Potency, µM (highest dose often 46.1 µM), without a hit: at the top dose activity, negative = less viability, usual class: cytotoxic; 360,000 tested, 1.6% active; AID 686970, 2013; HT-1080-NT fibrosarcoma viability, CellTiter-Glo ATP luminescence, 48 h;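 further: NT is the 2HG producing partner of a matched IDH1 knockdown line; potency means the concentration at half of the fitted maximal effect; 0% = DMSO-treated cells and -100% = media-only wells without cells; nearly all actives have a fitted effect of over 55% in size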
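Compounds were tested in concentration-response format on HT-1080-NT cells for 48 hours at 37 degrees C. Cell viability came from CellTiter-Glo luminescence; curves were classified by r2, response magnitude and activity.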
HT1080 IDH1KD tx: qHTS for induction of synthetic lethality in tumor cells producing 2HG: qHTS for the HT-1080-IDH1KD cell line. HT-1080 IDH1 knockdown viability, ATP luminescence, 48 h. Potency, µM (highest dose often 46.1 µM), for the others: at the highest dose activity, negative = toxicity, usual class: cytotoxic. 360,000 tested, 2% active;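 further: potency means the concentration at half of the fitted maximal effect; 0% = DMSO wells and -100% = cell-free medium wells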
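Assay cells: HT-1080 with IDH1 knockdown, 750 per well, RPMI/5% FBS. Exposure: 48 h at 37 °C following 2 h pre-incubation. Read: CellTiter-Glo luminescence; fitted concentration-response, curve class assigned.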
KB-V1 cytotox: qHTS assay for MDR1-selective chemotherapeutics: Primary screen using the drug-selected MDR subline cells KB-V1. KB-V1 MDR cells viability, CellTiter-Glo, 72 h. Potency, µM (highest dose often 46.1 µM), usual class: cytotoxic. 400,000 tested, 3.4% active; further: potency means the concentration at half of the fitted maximal effect; nearly all actives have a fitted effect of over 60% in size
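In this primary screen, KB-V1 cells overexpressing P-gp are incubated with library compounds (lowest to highest concentration) for 72 h at 37 degrees C before a luminescent ATP viability read.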
Starred values were filed as active, the others as inactive; i = inactive; ? = inconclusive; . = no result given. Unless noted, the call rests on the fitted dose curve; in most records, active means well fitted curve in the direction sought with a large enough effect; inconclusive means small, poorly fitted or top-dose-only effect, or another doubt; inactive means no such curve, though single readings can be large; an effect the other way counts as inactive or inconclusive. Unless noted, on the % scale 0 is the no-effect control and ±100 the full control effect.

SMILES	KB-3-1 cytotox	IL-1B inflam inh	HT1080-NT tox	HT1080 IDH1KD tx	KB-V1 cytotox
Cc1nc2c(OCc3ccc(OC(F)F)cc3)cccn2c1N(C)C(=O)CCC1CCCC1	i	-57.7*	?	?	?
CCN(CC)CCn1c2c(c(SCC(=O)Nc3cccc4ccccc34)nc1=O)CCCC2	i	-65.6*	2.3%	-1.5%	i
COc1ccc(-c2[nH]c(-c3ccc(C)cc3)nc2SCC(=O)NCc2ccco2)cc1OC	i	5.8	11.8%	-2.6%	i
CC(C)c1ccc(NC(=O)CN2C=NS(=O)(=O)c3ccccc32)cc1	i	.	.	.	i
CC1(C)Cc2c(sc3nc(-c4cccs4)n(N)c(=O)c23)CO1	i	-12.1	?	?	8.2µM*
CSc1ncc(Cl)c(C(=O)NCc2ccc(C)cc2)n1	i	.	.	.	i
COc1ccccc1Cn1c(=S)[nH]c2ccc(F)cc2c1=O	i	-73.2*	-0.1%	3.6%	i
Cc1cc(C)cc(-n2ncc3c2CCCC3NC(=O)CCN2Cc3ccccc3C2=O)c1 (stereo not drawn)	i	i	-0.6%	-0.2%	i
c1cc2c3c(c1)CCC[N+]3(C1CCCCC1)CCC2	?	.	.	.	i
COc1ccccc1NC(=S)N(Cc1ccco1)Cc1cc2cc(C)ccc2[nH]c1=O	1.84µM*	16.7	?	?	?
Cc1ccccc1OCc1occc1C(=O)Nc1cccc(-n2cnnn2)c1	16.4µM*	11.4	-29.4%	?	?
CCOc1ccccc1OCCCn1c(-c2ccc(Cl)cc2)nc2ccccc2c1=O	i	.	.	.	i
O=C1OC(c2ccccc2)(c2ccc3cc(O)ccc3c2)c2ccccc21 (stereo not drawn)	?	?	13µM*	25.9µM*	?
COC(=O)c1ccc(CN(c2ccccn2)S(=O)(=O)c2ccccc2)cc1	i	20.1	-1.9%	1.8%	i
CN1/C(=C/c2cccc[n+]2CCO)Sc2ccccc21	?	-0.7	-1.6%	-4.0%	i
Cc1ccccc1-n1c(C)cc(/C=N/Nc2ccc([N+](=O)[O-])cn2)c1C	i	-12.7	23.1µM*	?	i
CCC(=O)Nc1c(C#N)c2nc3ccccc3nc2n1-c1ccc(C)cc1	i	33.8	2.0%	-0.8%	?
O=P(O)(O)c1cc(-c2ccccc2)oc1-c1ccccc1	i	-26.3	22.4%	8.4%	i
NC(=O)c1nsc(C(=O)N(c2cccc(F)c2)C(C(=O)NCc2ccccc2)c2ccc(O)cc2)c1N (stereo not drawn)	i	-50.7*	-0.7%	-8.1%	i
C=CCSc1nnc(-c2cc3c(-c4ccccc4)nn(C)c3s2)n1C	i	-62.0*	-12.1%	-5.4%	?
Cc1cccc2c1-c1sc(C(=O)Nc3ccccc3N3CCN(C)CC3)cc1CO2	i	-93.3*	?	-30.0%	?
CCS(=O)(=O)N1Cc2ccccc2CC1C(=O)Nc1nc2c(C)cccc2s1 (stereo not drawn)	i	-14.5	-11.5%	-26.7%	2.91µM*
COc1ccc(-c2ccc(SCC(=O)c3cccs3)nn2)cc1OC	i	-18.2	-3.3%	-13.4%	2.31µM*
OCC1(CCOc2ccccc2)CCN(Cc2cn[nH]c2-c2ccc(F)cc2)CC1	i	-57.1*	?	23.1µM*	i
O=C1OC2C(O)COC23OC(O)CCC13O (stereo not drawn)	i	52.1	12.8%	9.1%	i
SMILES	KB-3-1 cytotox	IL-1B inflam inh	HT1080-NT tox	HT1080 IDH1KD tx	KB-V1 cytotox
COc1ccc(N2CCN(c3cc(C(=O)NC4CCCCC4)ncn3)CC2)cc1OC	i	-8.6	-3.6%	-10.3%	14.6µM*
O/N=C/c1ccc(OCc2ccccc2F)c(Cl)c1	?	?	1.3%	-4.7%	16.4µM*
Cn1cc(C2=C(c3cn(CCCSC(=N)N)c4ccccc34)C(=O)NC2=O)c2ccccc21	4.11µM*	.	.	.	?
COC(=O)c1ccccc1NC(=O)Nc1cccc(C)n1	?	2.2	-0.7%	6.1%	i
OCC1(CCOc2ccccc2)CCN(CC2=Cc3cc(Cl)ccc3OC2)CC1	i	-92.7*	-22.1%	18.4µM*	i
O=CNc1cc(-c2cccc(O)c2)cn2c(-c3ccc(F)cc3)cnc12	i	-5.9	?	?	i
Cc1ccc(OCc2nc(-c3ccc(C(=O)N4CCN(c5ccccc5F)CC4)cc3)oc2C)cc1	i	.	.	.	i
CN(C)c1cc[n+](CC(=O)Nc2ccc(Cl)cc2)cc1	3.66µM*	-51.1*	6.51µM*	?	i
O=C(c1ccc(S(=O)(=O)N2CCOCC2)cc1)N1CCN(c2ccc(F)cc2)CC1	i	-4.4	4.8%	6.3%	i
COCCn1c(=S)[nH]c2cc(C(=O)N3CCC(C(N)=O)(N4CCCCC4)CC3)ccc2c1=O	i	12.6	12.0%	-4.4%	i
Cc1ccc(/C=C2\SC(=S)N(CCCC(=O)N3CCOCC3)C2=O)cc1	?	-66.4*	-0.6%	2.6%	i
Cc1ccccc1OCC(=O)OCC(=O)NC1CC1	i	0.0	9.6%	15.5%	i
CCS(=O)(=O)N1Cc2ccccc2CC1C(=O)NCC12CC3CC(CC(C3)C1)C2 (stereo not drawn)	i	1.0	-0.8%	-13.7%	23.1µM*
Cc1cccc2sc(N(CCCN(C)C)C(=O)CCc3ccccc3)nc12	?	-17.8	-28.0%	0.2%	16.4µM*
COc1ccccc1-n1nnnc1SCC(=O)N(C)C1CCS(=O)(=O)C1 (stereo not drawn)	i	0.0	4.2%	3.9%	?
CCOC(=O)c1sc(NNC(=O)c2ccc(C)cc2)nc1C	i	-5.0	-9.7%	-22.7%	i
CCOC(=O)C1CCCN(C(=O)c2ccc3oc(Cc4ccccc4)nc3c2)C1 (stereo not drawn)	i	-4.8	3.9%	4.0%	i
Cc1noc(C)c1-c1ccc2nc[nH]c(=O)c2c1	13µM*	.	.	.	?
CN(C(=O)C1CCC(=O)N(Cc2ccccc2F)C1)C1CCOCC1 (stereo not drawn)	i	-6.3	15.5%	18.6%	i
CCOC(=O)c1c(CN2CCOCC2)n(-c2ccccc2)c2cc(Br)c(OC)cc12	?	44.2	-17.1%	?	18.4µM*
Cc1ccccc1NC(=S)NC(NC(=O)c1ccccc1C)C(Cl)(Cl)Cl (stereo not drawn)	i	-11.6	-20.7%	-14.9%	i
CCn1c(=O)c2cc(C(=O)NCC(OC)OC)sc2c2ccccc21	i	-55.8*	13.7%	-0.2%	i
